Experimental data reported in PubChem BioAssay (NCI).
Compounds without any hit were thinned out: in the full panel of roughly 79,000, 15% have a hit. A number with no mark means an inactive call. Activity calls are given as the source filed them. No stated cut-off is given here; in the data, active means growth inhibition above about 70%; inactive means the rest.

Assays:
[1] = NCI Yeast Anticancer Drug Screen. Data for the rad50 strain (AID 155);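 further: 0% = growth of vehicle-only cultures of the same strain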; conditions: S. cerevisiae rad50 strain growth inhibition, stronger effect = higher value
Method in brief: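 DNA repair mutant yeast, compound exposure, growth read-out; inhibition is taken relative to vehicle.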

[2] = NCI Yeast Anticancer Drug Screen. Data for the mec2-1 strain (AID 157); conditions: S. cerevisiae mec2-1 strain, stronger effect = higher value
Method in brief: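 Strain: mec2-1 (DNA repair/cell cycle alteration). Compound exposure, then growth measured; inhibition expressed relative to vehicle.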

[3] = NCI Yeast Anticancer Drug Screen. Data for the sgs1 mgt1 strain (AID 161);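 further: 0% = growth of cultures given vehicle only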; conditions: S. cerevisiae sgs1 mgt1 strain, stronger effect = higher value
Method in brief: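 Genetically altered yeast, compound exposure, growth inhibition relative to vehicle.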

[4] = NCI Yeast Anticancer Drug Screen. Data for the cln2 rad14 strain (AID 165);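 further: 0% = growth equal to vehicle treated cultures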; conditions: S. cerevisiae cln2 rad14 strain, stronger effect = higher value
Method in brief: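 Compounds are applied to the cln2 rad14 yeast strain, and growth is then compared with that of vehicle-treated cultures to give inhibition.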

[5] = NCI Yeast Anticancer Drug Screen. Data for the bub3 strain (AID 167); conditions: S. cerevisiae bub3 mutant strain, stronger effect = higher value
Method in brief: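 In this screen, a yeast mutant lacking normal mitotic checkpoint function is challenged with compound. Relative growth versus vehicle gives the inhibition value.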

[6] = NCI Yeast Anticancer Drug Screen. Data for the mlh1 rad18 strain (AID 175); conditions: S. cerevisiae mlh1 rad18 strain growth inhibition, stronger effect = higher value
Method in brief: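 Read-out is yeast growth inhibition, calculated against vehicle-only controls. The compound was applied to a strain engineered with DNA damage repair alterations.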

[7] = at 5.0 µM (retest, dose inferred, filed as 0.5)
[8] = at 50.0 µM (retest, dose inferred, filed as 5.0)

Row | Compound | growth inhibition [1, 7] | growth inhibition [1, 8] | growth inhibition ([1]; at 50.0 µM) | growth inhibition [2, 7] | growth inhibition [2, 8] | growth inhibition ([2]; at 50.0 µM) | growth inhibition [3, 7] | growth inhibition [3, 8] | growth inhibition ([3]; at 50.0 µM) | growth inhibition [4, 7] | growth inhibition [4, 8] | growth inhibition ([4]; at 50.0 µM) | growth inhibition [5, 7] | growth inhibition [5, 8] | growth inhibition ([5]; at 50.0 µM) | growth inhibition [6, 7] | growth inhibition [6, 8] | growth inhibition ([6]; at 50.0 µM)
1 | O=S(=O)(Nc1ccccc1-c1ccc(Cl)cc1)c1ccccc1 | -6% | 14% | 98.9% (active) | -8% | 8% | 52.9% | -7% | -56% | 97.5% (active) | -12% | 95% (active) | 98% (active) | 2% | 91% (active) | 54.9% | -8% | 57% | 73.7% (active)
2 | O=C(CC(C[N+](=O)[O-])c1ccc2c(c1)OCO2)c1ccccc1 (configuration not stated) | 0% | -3% | -12.5% | 9% | 17% | 17.1% | -1% | -50% | 33.9% | 4% | 16% | 4.65% | 18% | 45% | 88.2% (active) | -4% | 9% | 45.1%
3 | CC(C)=CC1C(COC(=O)CCl)C1(C)C (configuration not stated) | -6% | 8% | 1.85% | 3% | 0% | 44.8% | -2% | 3% | -12.3% | 0% | -11% | -29.4% | 2% | -5% | 36.1% | -2% | 5% | -23.6%
4 | COc1ccc(-c2cn(-c3ccccc3)c3ncnc(N)c23)cc1 | 5% | 18% | 24.1% | 5% | 23% | 11.8% | 10% | 52% | 79.5% (active) | 1% | 0% | 33.8% | 2% | 9% | -15.4% | -2% | 14% | 17.6%
5 | Cc1ccc(S(=O)(=O)CC2(Br)CCc3ccccc3C2=O)cc1 (configuration not stated) | 39% | 71% (active) | 74.8% (active) | 31% | 15% | 62.5% | 40% | 74% (active) | 75.3% (active) | 1% | 18% | 38.6% | 12% | 60% | 42.5% | 23% | 48% | 54.8%
6 | O=[N+]([O-])c1cccc2nc3ccccc3c(NCCNCCO)c12 | 89% (active) | 98% (active) | 75.3% (active) | 95% (active) | 99% (active) | 51.2% | 90% (active) | 99% (active) | 80.2% (active) | 75% (active) | 98% (active) | 76.8% (active) | 42% | 99% (active) | 10.6% | 89% (active) | 98% (active) | 88% (active)
7 | CC(C)CN(CC(C)C)CN1C(=O)/C(=C/c2ccc([N+](=O)[O-])cc2)SC1=S | 16% | 53% | 63.2% | 8% | 61% | 40.3% | 11% | 59% | 67.7% | 37% | 44% | 46.9% | 4% | 37% | 41.2% | 26% | 66% | 71.2% (active)
8 | CCOC(=O)c1ccc(-n2c(C)nc3ccc(Br)cc3c2=O)cc1 | -4% | -6% | 53% | -1% | -7% | 61.6% | -4% | -7% | 40% | 0% | -6% | 64.5% | 1% | -1% | 77.6% (active) | -2% | -6% | 74.8% (active)
9 | Cc1ccccc1-n1c(N)c(-c2nc3ccccc3[nH]2)sc1=S | 36% | 45% | 81.2% (active) | 22% | 50% | 70.7% (active) | 42% | 57% | 68.2% | 37% | 44% | 70.4% (active) | 41% | 55% | 83.1% (active) | 42% | 61% | 80.2% (active)
10 | Clc1nn2nnnc2c2ccccc12 | -133% | 87% (active) | 80.2% (active) | -35% | 82% (active) | 81.2% (active) | -46% | 65% | 51.5% | -51% | 24% | -31.6% | -51% | 77% (active) | 65% | -102% | 74% (active) | 73.8% (active)
11 | Cc1cc(NS(=O)(=O)c2ccc(NCc3c4ccccc4nc4cc(Cl)ccc34)cc2)no1 | 26% | 97% (active) | 98.2% (active) | 22% | 99% (active) | 98.5% (active) | 27% | 99% (active) | 98.5% (active) | 6% | 97% (active) | 97.3% (active) | 25% | 99% (active) | 96.2% (active) | 9% | 97% (active) | 98.2% (active)
12 | COC1=Nc2ccccc2/C=C\c2ccccc21 | -136% | -77% | 78.5% (active) | -50% | -57% | 82.2% (active) | -67% | -53% | 67.7% | -49% | -60% | 25.2% | -62% | -85% | 43.7% | -124% | -118% | 69.5%
13 | Cc1cc(I)ccc1NC(=S)Nc1ccccc1F | -3% | 62% | 90.7% (active) | -4% | 79% (active) | 90.5% (active) | -3% | 41% | 86.5% (active) | -19% | 45% | 70% (active) | 5% | 86% (active) | 95.1% (active) | -4% | 68% | 90.7% (active)
14 | S=C(Nc1cc(Cl)c(Cl)cc1Cl)SCc1ccccc1 | 14% | 97% (active) | 98.7% (active) | 8% | 99% (active) | 99.3% (active) | 30% | 99% (active) | 99.2% (active) | 12% | 98% (active) | 97.8% (active) | 39% | 99% (active) | 99.2% (active) | 55% | 99% (active) | 99% (active)
15 | Cc1ccc(N=Nc2ncccc2O)cc1C | -157% | 95% (active) | 98.8% (active) | -49% | 95% (active) | 98.2% (active) | -67% | 95% (active) | 98.4% (active) | -64% | 93% (active) | 87.4% (active) | -85% | 96% (active) | 97.7% (active) | -121% | 95% (active) | 98.2% (active)
16 | O=C1C=CC(=O)N1C12CC3CC(CC(C3)C1)C2 | 41% | 99% (active) | 90.8% (active) | 62% | 99% (active) | 93.4% (active) | 73% (active) | 99% (active) | 90.9% (active) | 13% | 99% (active) | 91.5% (active) | 72% (active) | 99% (active) | 91.8% (active) | 76% (active) | 99% (active) | 90.7% (active)
17 | O=C1c2cc(Br)cc(Br)c2NCCC1(Br)Br | 99% (active) | 98% (active) | 97.7% (active) | 98% (active) | 100% (active) | 99.1% (active) | 100% (active) | 99% (active) | 97.8% (active) | 99% (active) | 98% (active) | 98% (active) | 99% (active) | 98% (active) | 97.5% (active) | 100% (active) | 98% (active) | 98.5% (active)
18 | c1ccc2c(c1)Sc1nccc3ccnc-2c13 | 92% (active) | 95% (active) | 82.3% (active) | 28% | 93% (active) | 79.3% (active) | 23% | 92% (active) | 80.7% (active) | 10% | 88% (active) | 72.8% (active) | 25% | 92% (active) | 79.7% (active) | 50% | 91% (active) | 79.2% (active)
19 | NC(N)=NC(N)=Nc1ccc(-c2ccccc2)cc1 | -17% | 96% (active) | -11.6% | 1% | 96% (active) | 14.6% | 2% | 97% (active) | 2.45% | -8% | 93% (active) | 7.8% | -1% | 97% (active) | 76.5% (active) | 4% | 96% (active) | 32.4%
20 | c1ccc2c(c1)Cc1c-2nc2ccccc2c1N1CCOCC1 | 87% (active) | 98% (active) | 97% (active) | 17% | 99% (active) | 91% (active) | 6% | 98% (active) | 82.3% (active) | 18% | 98% (active) | 34.9% | 54% | 98% (active) | 67.5% | 25% | 98% (active) | 89.7% (active)
21 | Cc1nn(C)c2ccc3ccccc3c(=O)c12 | 9% | 66% | 88.5% (active) | -1% | 44% | 45% | 2% | 50% | 42.6% | 18% | 47% | 29.4% | -6% | 26% | 32.6% | 11% | 81% (active) | 76% (active)
22 | CC(C)c1ccc2c(c1)CC[C@H]1[C@](C)(C(=O)O)CCC[C@]21C | -1% | 96% (active) | 91.6% (active) | 2% | 96% (active) | 93% (active) | 10% | 96% (active) | 91.8% (active) | -11% | 96% (active) | 91.3% (active) | -2% | 95% (active) | 90.8% (active) | 9% | 95% (active) | 91.1% (active)
23 | CN(C)CC(O)c1cc(-c2ccc(Cl)cc2)nc2c(Cl)cc(Cl)cc12 (configuration not stated) | 11% | 99% (active) | 99.2% (active) | 12% | 99% (active) | 99.4% (active) | 41% | 99% (active) | 99.5% (active) | 9% | 97% (active) | 99.3% (active) | 8% | 99% (active) | 99.5% (active) | 46% | 99% (active) | 99.4% (active)
24 | CC(C)C(=O)/C=C/c1c(Cl)cccc1Cl | 22% | 26% | 26.6% | 14% | 22% | 41.9% | 11% | 20% | 48.4% | 16% | 28% | 46% | 22% | 18% | 54.9% | 19% | 21% | 43.6%
